This note sets out measurements from the supplement of paper PMC6555819.

The first assay deals with PPARg:RXRa 90nM:30nM, anti-RXR (NR concentration 90 nM, RXRa partner concentration 30 nM). In words: PBM binding z-score (relative to random genomic background probes); higher = stronger binding; sequences stand for … in GC…GCGATTGACAGCGTAGAATGAAGG
The procedure, abridged: (§1)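 Each nuclear receptor dimer, without ligand, was incubated for 1 h on custom Agilent 4×180K protein-binding microarrays. Binding was detected with antibodies against each partner (one per run), and scanned fluorescence was regression-normalized. The binding z-scores are referenced to random human genomic background probes.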
On to TCTTGTAGATTAGCAGGTTAAGAAAGCTGGCCAA, for which the PBM binding z-score turned out to be 2.07.

CGAACTAGGTCAGAACAGGACAGTGAAGGATGAT gave a PBM binding z-score of 3.44.

CCTACTGGCCCAAAGGTCATTGATTCCAATGCTC: the PBM binding z-score came out at 7.85.

CGAACCAGGGCATGAGTTGATAGCAAATGCCGAT: the PBM binding z-score was 0.593.

Sequence TTCCCAAGGTGAAAGGTCGTTGATGCACGCCTTG gave a PBM binding z-score of 7.54.

As to CCTGCTACGTCATGGTCAGCTAATCTACAGTATG, the PBM binding z-score was -0.333.

Take TCGAGTAGGTTACCAATGAGGCATTCAGCTTTCT: the PBM binding z-score came to 1.22.

In turn, AGTCAAAGTTCATCTAGGTAACGTACGATATGCT yielded a PBM binding z-score of 5.86.

TCTAGGTGGTCACGGAGGTCACACACGACGGGTA registered a PBM binding z-score of 3.96.

Consider ACTAGCAGGCCAAGGGTCACCCAAGATTAGTCCG, for which the PBM binding z-score came out at 9.09.

Sequence GATACAGTGTCAGCTAGAGGCCAGAGTATGGAAA gave a PBM binding z-score of -0.224.

As for CCTTCTGGGCCATCAGGTCATTGATATCAACGTT, the PBM binding z-score was 2.63.

Regarding TCTTGTAGATAAACAGGAGGTTAAGAAAGATCGA, the PBM binding z-score came out at 1.89.

CCTACTGGGCCAAGGGTCATTGATTCCAATGCTC showed a PBM binding z-score of 10.2.

On to GCTTGGAGATCAAGGTTAAGAAAGACTAAGCTAA, for which the PBM binding z-score was determined as 0.671.

On to ATCTCTAGGTAAGACTCAGTTCAGCGAAGAACGC, for which the PBM binding z-score was determined as 0.278.

TCTAGTTTGTCACGGAGGTCACACACGACGGGTA came in with a PBM binding z-score of 3.66.

Sequence TCTGGTAGATCAAGCAGGTTAAGAAAGCCTGAGT returned a PBM binding z-score of 1.5.

TTACCAAGGTGAGCTGAGGCCGTTGATCCAACTC gave a PBM binding z-score of -0.329.

Turning to TCTTGTAGCTCAATAGAGGTTAAGAAAGTGCGCT, the PBM binding z-score is 1.41.

On to ATCTCTAGGGAACCAAGTTCAGTGAATGCCGAAC, for which the PBM binding z-score is 0.0789.

Take TCTATTAGTTGAAGGACAACCGACGAGTCCGTTT: the PBM binding z-score was 3.08.

ACTAGCAGGCCAAGTTGGGGTCACTCAAACAAAG displayed a PBM binding z-score of 1.96.

The sequence TTACCAATGTGAGCTGAGGTCGTTGATCCAACTC registered a PBM binding z-score of 0.42.

Consider TCATATAGGTAATACAGGTGAAAATCGGCATCTA, for which the PBM binding z-score came out at 3.43.

Turning to TCTGCTAGGTCTGTTGGTCAGCTAACGAGCTGCC, the PBM binding z-score came out at 0.687.

TCTAGTTGGTCACGGAGGTCAAACACGACGGGTA returned a PBM binding z-score of 4.08.

For TCATTTAGGTAAAAGGTGAAAGTCGGTGTGGTAA, the PBM binding z-score was 9.37.

The sequence CGTCCAAGGTCAGAGAGGGCAGTGAATGCCGAGT came in with a PBM binding z-score of 1.46.

Sequence AATACAGGGTCACTAGGCCAGACTAGGTACGAAT gave a PBM binding z-score of 5.35.

Turning to ACTTACGGGCCAACGAGGTTATAGCACGCGTATA, the PBM binding z-score was determined as 0.602.

As to CACCCTAGGTCAGGGCCAGTATAGGAGGAACGTT, the PBM binding z-score came to 0.354.

CGAACTAGGTCGTTGACAGGACAGTGAATAGTAA: the PBM binding z-score stood at 1.44.

As to TCGAGTAGGTTACCAAAGGGGCATTCAGCTTTCT, the PBM binding z-score was determined as 1.22.

On to TCTTGTAGACCAGCAGGTTAAGAAAGCTGGCCAA, for which the PBM binding z-score is 1.96.

Sequence CCTATTAGTTGACCATAAGGGCAGCCGAAGCTCG came in with a PBM binding z-score of -0.0917.

The sequence CATACATGGTCAGCTAGGCCAGAGTAGGGACGGC had a PBM binding z-score of -0.753.

For TCTTGTAGATCAATAGAGTTTAAGAAAGTGCGCT, the PBM binding z-score is 1.99.

Sequence AGAATGAGGTTATACGTAGATAAGGGAAGAAAGT displayed a PBM binding z-score of 1.67.

A further assay deals with PPARg:RXRa DBDmut IVT, anti-RXR (DBD mutation: RXRa K156A/R161A, NR concentration 270 nM, RXRa partner concentration 90 nM). The description is as above. In a few lines:
as §1
Sequence TCTTGTAGATTAGCAGGTTAAGAAAGCTGGCCAA returned a PBM binding z-score of 1.76.

In turn, CGAACTAGGTCAGAACAGGACAGTGAAGGATGAT had a PBM binding z-score of 7.21.

Take CCTACTGGCCCAAAGGTCATTGATTCCAATGCTC: the PBM binding z-score stood at 0.578.

The sequence CGAACCAGGGCATGAGTTGATAGCAAATGCCGAT registered a PBM binding z-score of 2.9.

Sequence TTCCCAAGGTGAAAGGTCGTTGATGCACGCCTTG came in with a PBM binding z-score of 1.67.

Consider CCTGCTACGTCATGGTCAGCTAATCTACAGTATG, for which the PBM binding z-score worked out at 0.0597.

As to TCGAGTAGGTTACCAATGAGGCATTCAGCTTTCT, the PBM binding z-score turned out to be 3.32.

AGTCAAAGTTCATCTAGGTAACGTACGATATGCT registered a PBM binding z-score of 1.04.

As to TCTAGGTGGTCACGGAGGTCACACACGACGGGTA, the PBM binding z-score worked out at 1.88.

Sequence ACTAGCAGGCCAAGGGTCACCCAAGATTAGTCCG showed a PBM binding z-score of 1.04.

Consider GATACAGTGTCAGCTAGAGGCCAGAGTATGGAAA, for which the PBM binding z-score was -0.588.

On to CCTTCTGGGCCATCAGGTCATTGATATCAACGTT, for which the PBM binding z-score was 4.77.

For the sequence TCTTGTAGATAAACAGGAGGTTAAGAAAGATCGA, the PBM binding z-score turned out to be 1.35.

Sequence CCTACTGGGCCAAGGGTCATTGATTCCAATGCTC came in with a PBM binding z-score of 3.29.

Regarding GCTTGGAGATCAAGGTTAAGAAAGACTAAGCTAA, the PBM binding z-score is -0.178.

The sequence ATCTCTAGGTAAGACTCAGTTCAGCGAAGAACGC registered a PBM binding z-score of 1.67.

Turning to TCTAGTTTGTCACGGAGGTCACACACGACGGGTA, the PBM binding z-score came to 1.88.

TCTGGTAGATCAAGCAGGTTAAGAAAGCCTGAGT returned a PBM binding z-score of 1.17.

TTACCAAGGTGAGCTGAGGCCGTTGATCCAACTC came in with a PBM binding z-score of 0.88.

On to TCTTGTAGCTCAATAGAGGTTAAGAAAGTGCGCT, for which the PBM binding z-score was determined as 0.915.

In turn, ATCTCTAGGGAACCAAGTTCAGTGAATGCCGAAC displayed a PBM binding z-score of 0.604.

TCTATTAGTTGAAGGACAACCGACGAGTCCGTTT: the PBM binding z-score is 2.84.

Turning to ACTAGCAGGCCAAGTTGGGGTCACTCAAACAAAG, the PBM binding z-score is 1.25.

The sequence TTACCAATGTGAGCTGAGGTCGTTGATCCAACTC showed a PBM binding z-score of -0.252.

With TCATATAGGTAATACAGGTGAAAATCGGCATCTA, the PBM binding z-score worked out at 3.9.

For TCTGCTAGGTCTGTTGGTCAGCTAACGAGCTGCC, the PBM binding z-score was found to be 0.324.

TCTAGTTGGTCACGGAGGTCAAACACGACGGGTA: the PBM binding z-score amounted to 2.37.

TCATTTAGGTAAAAGGTGAAAGTCGGTGTGGTAA: the PBM binding z-score worked out at 4.84.

Sequence CGTCCAAGGTCAGAGAGGGCAGTGAATGCCGAGT gave a PBM binding z-score of 2.19.

In turn, AATACAGGGTCACTAGGCCAGACTAGGTACGAAT showed a PBM binding z-score of 4.01.

ACTTACGGGCCAACGAGGTTATAGCACGCGTATA: the PBM binding z-score stood at 0.992.

Turning to CACCCTAGGTCAGGGCCAGTATAGGAGGAACGTT, the PBM binding z-score is 0.709.

Consider CGAACTAGGTCGTTGACAGGACAGTGAATAGTAA, for which the PBM binding z-score was 5.75.

On to TCGAGTAGGTTACCAAAGGGGCATTCAGCTTTCT, for which the PBM binding z-score is 3.

Consider TCTTGTAGACCAGCAGGTTAAGAAAGCTGGCCAA, for which the PBM binding z-score was 1.63.

Take CCTATTAGTTGACCATAAGGGCAGCCGAAGCTCG: the PBM binding z-score was determined as 0.366.

Regarding CATACATGGTCAGCTAGGCCAGAGTAGGGACGGC, the PBM binding z-score was -0.304.

TCTTGTAGATCAATAGAGTTTAAGAAAGTGCGCT returned a PBM binding z-score of 1.58.

Sequence AGAATGAGGTTATACGTAGATAAGGGAAGAAAGT came in with a PBM binding z-score of 2.89.
